The list is not random: actives were taken first. Their share in the collection is about 2.8%.
KDM5B inh: KDM5B demethylase inhibition; KDM5B demethylase, FDH-coupled NADH fluorescence (FDH is formaldehyde dehydrogenase); 220,000 tested, 2.6% active; Potency, µM (doses to about 57.7 µM), most hits filed as inhibitors; Q9UGL1; active means well fitted inhibition curve with a large enough effect; inconclusive means small, poorly fitted or top-dose-only effect; inactive means no such curve, though single readings can be large or run the other way; further: nearly all actives have a fitted effect of over 70% in size
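qHTS format, multiple compound concentrations. Buffer 50 mM HEPES pH 7.5/0.01% Tween-20; 200 nM KDM5BΔAP final; 10 min compound preincubation; substrate-mix levels 12.5 µM peptide, 25 µM α-KG, 0.25 mM NAD⁺; 30 min RT; ΔRFU.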
IP6K1 inh: inhibitors of human IP6K1. Q92551. IP6K1 kinase, ADP-Glo luminescence, 2 h; active compounds read low. activity change, % (series mostly up to about 58 µM). 140,000 tested, 0.81% active. AID 1645851; in the data active means activity change below about -25%
Target sequence (Q92551 whole entry, looked up): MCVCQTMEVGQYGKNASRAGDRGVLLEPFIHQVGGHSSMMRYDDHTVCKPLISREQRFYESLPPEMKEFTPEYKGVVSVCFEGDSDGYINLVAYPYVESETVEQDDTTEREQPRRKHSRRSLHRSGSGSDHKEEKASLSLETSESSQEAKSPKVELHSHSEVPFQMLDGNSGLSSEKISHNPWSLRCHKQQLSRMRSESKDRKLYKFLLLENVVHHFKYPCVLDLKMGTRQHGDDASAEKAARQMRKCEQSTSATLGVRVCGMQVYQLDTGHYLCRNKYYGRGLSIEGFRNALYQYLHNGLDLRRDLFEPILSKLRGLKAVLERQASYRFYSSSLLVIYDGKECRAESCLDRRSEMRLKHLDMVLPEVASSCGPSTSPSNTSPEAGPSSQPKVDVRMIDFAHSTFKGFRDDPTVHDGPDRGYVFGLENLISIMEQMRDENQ
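ADP-Glo luminescence measures ADP made by human IP6K1 during a 2 h RT reaction with ATP/IP6 (mix at 1.3 mM/130 uM); top library doses 57.5 and 19.1 uM final.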
Large screens that a line does not name were inactive.

C=CCNC(=O)c1c[nH]c2cccnc12	KDM5B inh 126µM
OCCC1CN(CCOc2ccc(F)cc2)CCN1CC1CCCCC1 (stereo not drawn)	none
Cn1ccnc1-c1ccc(N2CCCC(CO)(CCOc3ccccc3)C2)nn1 (stereo not drawn)	KDM5B inh 32µM
O=C(CSc1ncnc2ccccc12)N(C1CCCCC1)C1CCS(=O)(=O)C1 (stereo not drawn)	none (no result: IP6K1 inh)
CCCCCOC(=O)/C(C#N)=C/c1c[nH]c2ccccc12	none (no result: IP6K1 inh)
COc1ccc(-c2cnc(C)o2)cc1S(=O)(=O)Nc1ccc(F)cc1	none (no result: IP6K1 inh)
CN(C)C(=O)c1nc(-c2cccc(C(F)(F)F)c2)c2ccccn12	KDM5B inh 35.5µM
Cc1oncc1C(=O)Nc1cccc2ccccc12	none (no result: IP6K1 inh)
O=C(NCc1cccc(Cl)c1)c1noc(-c2ccc3c(c2)OCO3)n1	KDM5B inh 28.2µM
C/C(=N\NC(=S)Nc1ccccc1)c1ccc(F)cc1	none (no result: IP6K1 inh)
COc1ccc(-c2ccnc(N[C@H]3CO[C@H]4[C@@H]3OC[C@@H]4NS(=O)(=O)c3cccs3)n2)cc1	KDM5B inh 14µM
O=C1N[C@H](CC(=O)N2CCN(c3ccccn3)CC2)C(=O)Nc2ccccc21	KDM5B inh 28µM
O=c1n(-c2ccc(F)cc2F)nc2n1CCN(Cc1ccc(C(F)(F)F)cc1)C2	KDM5B inh inconclusive
CCOCC(=O)N1CCC(Oc2ncccc2C(=O)N2CCCCC2)C1 (stereo not drawn)	none
N#Cc1cccc(NC(=O)N[C@H]2CO[C@H]3[C@@H]2OC[C@@H]3Nc2nccc(-c3cccs3)n2)c1	none
O=C(NC1CC1)c1cc(C2CC2)nc2onc(C3CCCN3)c12 (stereo not drawn)	KDM5B inh inconclusive
CCC1CN(c2ccc(-c3nc(-c4ccc(OC)cc4)no3)cn2)CCN1C (stereo not drawn)	KDM5B inh inconclusive
O=[N+]([O-])c1ccc(-c2nc(-c3ccc(F)cc3)c(-c3ccncc3)[nH]2)cc1	none (no result: KDM5B inh)
CCN(c1ccccc1)S(=O)(=O)Cc1ccccc1Cl	none (no result: IP6K1 inh)
COCC(=O)N[C@H]1CO[C@H]2[C@@H]1OC[C@@H]2Nc1nccc(-c2ccc(OC)cc2)n1	KDM5B inh 35µM
Cc1noc(-c2ccn3c(CNC(=O)c4ccc(Cl)cc4)nnc3c2)n1	none
COC(=O)CNC(=O)C1CCN(C(=O)c2ccc(-c3cccc(OC)c3)cc2)CC1	none (no result: KDM5B inh)
O=C(NC1CCCc2ccccc21)C1CC1 (stereo not drawn)	none (no result: IP6K1 inh)
Cc1ccccc1Cn1cc(-c2ccncc2)cc1C(=O)Nc1ccc2c(c1)OCO2	none
O=C(CCc1ccc(-c2ccc(Cl)cc2)[nH]1)N1CC[C@H](CO)[C@H](O)C1	KDM5B inh inconclusive
COCc1ccc2c(c1)c(OC(C)(C)C(N)=O)nn2CCC(C)C	KDM5B inh 32µM
CCc1cccc2c(C(CC(=O)N3CCCCC3)c3cccc(OC)c3)c[nH]c12 (stereo not drawn)	none
Cc1cc(F)ccc1-c1[nH]nc2ncc(-c3cn[nH]c3)nc12	KDM5B inh 28µM
O=C(CCCc1c[nH]c2ccccc12)N1CCc2c(nc3cc(-c4ccccc4)[nH]n3c2=O)C1	KDM5B inh inconclusive
O=C(O)CCCC(=O)N[C@H]1CO[C@H]2[C@@H]1OC[C@@H]2Nc1nccc(-c2cccc(F)c2)n1	KDM5B inh 35µM
Cn1cccc1CN1CCC(N2CCOCC2=O)CC1	KDM5B inh inconclusive
COCc1cccc(C(=O)NCc2ccco2)c1	none (no result: IP6K1 inh)
CC(=O)Nc1ccc2oc(-c3ccc(C(C)C)cc3)cc(=O)c2c1	none (no result: IP6K1 inh)
CCSc1ncc(CN2CCN(c3nc(C)cnc3C)CC2)cn1	KDM5B inh inconclusive
CCn1c2c(c(=O)n1-c1ccccc1)CCN(Cc1cccnc1OC)C2	KDM5B inh inconclusive
CC(=O)Nc1cccc(-c2ncc3c(n2)OCCN(Cc2ccc(F)cc2F)C3=O)c1	KDM5B inh 32µM
O=C(c1cccs1)N1CCCN(c2cc(-c3ccc(Cl)cc3)[nH]n2)CC1	none
COc1ccc(C(=O)N2CCC3(CC2)OC(=O)N(Cc2ccc(O)cc2)C3(C)c2ccccc2)cc1 (stereo not drawn)	none
COc1ccc(NC(=O)O[C@@H]2CO[C@H]3[C@@H]2OC[C@@H]3Nc2nccc(-c3cccs3)n2)cc1	none
CCn1ncc(CN2CCCC(C(=O)N3CCN(c4ccccn4)CC3)CCNC(=O)CC2)c1C (stereo not drawn)	KDM5B inh 25.1µM
O=C1NC2(CCCN([S+](=O)([O-])c3cccc(C(F)(F)F)c3)C2)COc2ccccc21 (stereo not drawn)	KDM5B inh 35.5µM
O=C1C(c2c(O)[nH]c3ccccc23)=Nc2ccccc21	none (no result: KDM5B inh)
COc1ccc(CNC(=O)C2CCCCN2Cc2ccc(-c3ccccc3OC)cc2)cc1OC (stereo not drawn)	none (no result: KDM5B inh)
COCCN1CCCCCC(O)c2cc(C(=O)N(C)Cc3cccnc3)ccc21 (stereo not drawn)	none
COc1ccc(C(=O)COC(=O)c2cc(C)nc3ccccc23)cc1	none (no result: IP6K1 inh)
Cn1cccc1CN1CCC(N2CCOC2=O)CC1	KDM5B inh 89µM
Cc1ccc(NS(=O)(=O)c2ccc(F)cc2F)cc1S(N)(=O)=O	none (no result: IP6K1 inh)
OCc1nc2ccccc2n1CC(O)COc1ccccc1F (stereo not drawn)	none (no result: IP6K1 inh)
COc1cc(F)ccc1-c1cc(-c2c(C)noc2C)cc2c1C(=O)N(C)C2	KDM5B inh 32µM
COC[C@H]1NC(=O)CC[C@H]1C(=O)Nc1cc(C)ccc1OC	none
O=C(c1cc(-c2ccc(Cl)cc2Cl)c2nncn2n1)N1CCOCC1	KDM5B inh 79µM
c1ccc(Cn2cc(CN3CCN(c4ccncc4)CC3)c(-c3cc4ccccc4o3)n2)cc1	none
O=C(c1ccccc1)N1CCCC2(C1)C(=NC1CCCCC1)NC(=O)N2c1cccnc1 (stereo not drawn)	KDM5B inh inconclusive
Cc1ccc(OCc2nc(C#N)c(N(C)Cc3ccccc3)o2)cc1	none (no result: IP6K1 inh)
COC(=O)[C@@H]1Cc2c([nH]c3ccccc23)[C@H]2C[C@@H](NCc3cccs3)C[C@@H](c3ccc(F)cc3)N21	KDM5B inh inconclusive
CCNC(=O)NC(=O)C(Cl)c1ccccc1 (stereo not drawn)	none (no result: IP6K1 inh)
CCc1cccc2c(C(C)=O)cn(CC(=O)NC3CC3)c12	none (no result: IP6K1 inh)
CCCCCCOC(=O)CC(C(=O)OCCCCCC)S(=O)(=O)O (stereo not drawn)	none (no result: IP6K1 inh)
COc1ccc(CNC(=O)c2cc(Nc3ccccc3C)nc3ccccc23)cc1	none
COc1cccc([S+](=O)([O-])N2CCC3(C2)NC(=O)c2ccccc2O3)c1 (stereo not drawn)	none
CC(C)(Oc1nn(CC2CCOCC2)c2ccccc12)C(=O)NCCc1cccnc1	KDM5B inh inconclusive
Cc1ccc(NC(=O)c2csc3c2CCCC3)c(C)c1	none (no result: IP6K1 inh)
CCn1ccnc1CN(C)C(=O)c1cc(-c2cnc(N)nc2)nc2c(C)cccc12	KDM5B inh 28.2µM
Cc1ccc(C(=O)NCC(=O)N2CCN(c3ccccn3)CC2)cc1	KDM5B inh 28.2µM
Cc1ccc(-c2noc(CN(C3CCCCC3)S(=O)(=O)c3ccc(C)cc3)n2)cc1	none
O=C1c2cc(N3CCOCC3)nc(-c3cnc4[nH]ccc4c3)c2CN1CC(F)(F)F	KDM5B inh 31.6µM
COc1ccc(-c2cc(C(=O)NCC(C)C)c3c(C4CCNC4)nn(C)c3n2)cc1 (stereo not drawn)	KDM5B inh 79.4µM

Compound activity from PubChem.
